Test results as given in PubChem BioAssay AID1003 (National Center for Advancing Translational Sciences (NCATS), 2008).
Active and inactive are the calls of the source.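 The calls were made as follows: active = compounds that block the bacterial enzyme AmpC beta-lactamase with detergent present and have a measured Ki; inactive = the rest.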

These molecules were tested against Beta-lactamase (Escherichia coli (strain K12)) (UniProt P00811) (assay: Confirmation Cuvette-Based Assay for Inhibitors of AmpC Beta-Lactamase (assay with detergent)). Conditions: purified AmpC, nitrocefin hydrolysis absorbance, 0.01% Triton.
Beta-lactamase (Escherichia coli (strain K12)), sequence (P00811 whole entry, looked up): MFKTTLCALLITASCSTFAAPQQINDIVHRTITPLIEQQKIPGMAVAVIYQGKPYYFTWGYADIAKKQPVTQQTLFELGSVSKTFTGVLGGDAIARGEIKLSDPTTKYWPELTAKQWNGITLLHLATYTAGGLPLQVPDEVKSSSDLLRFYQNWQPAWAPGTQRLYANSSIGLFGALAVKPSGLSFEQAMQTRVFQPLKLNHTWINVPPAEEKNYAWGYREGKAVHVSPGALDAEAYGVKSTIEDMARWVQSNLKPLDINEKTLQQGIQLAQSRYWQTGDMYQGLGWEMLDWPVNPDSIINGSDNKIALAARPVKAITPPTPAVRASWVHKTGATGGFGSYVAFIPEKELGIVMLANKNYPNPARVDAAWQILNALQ
Protocol: NIH Molecular Libraries Screening Centers Network [MLSCN] NIH Chemical Genomics Center [NCGC] MLSCN Grant: MH079825-01 Assay Provider: Shoichet, Brian K. This aggregation profiling approach exploits the sensitivity of aggregate formation to detergent. Inhibition of b-lactamase is measured in the presence and absence of 0.01% Triton X-100 (Feng 2007). This particular assay is a confirmation of previous qHTS (Inglese, 2006), Pubchem AID 584, assay with presence of 0.01% Triton X-100. For a related assay without detergent, see AID 585. Compounds that inhibit only in the absence of detergent are considered likely promiscuous aggregators. This confirmation assay is a cuvette-based screen of an oxadiazole carbamate series which is an expansion around docking hit Pubchem SID 4244870.
Reactions were performed in methylacrylate cuvettes in 1 mL of reaction volume. The beta-lactamase assay contained 1 nM AmpC beta-lactamase, 200 uM Nitrocefin and varying amounts of Triton X-100 (either 0.00002% or 0.1%). Compound and enzyme were incubated for 5 minutes before the reaction was initiated by addition of substrate. Nitrocefin hydrolysis was monitored as an increase in absorption at 482 nm on an Agilent 8453 UV-visible spectrophotometer at room temperature.

Ki, active:
O=C(O)c1ccc2c(c1)C(=O)N([C@H](Cc1ccc(-c3ccccc3)cc1)C(=O)O)C2=O 15 µM
Cn1cc(C[C@H](C(=O)O)N2C(=O)c3ccc(C(=O)O)cc3C2=O)c2ccccc21 17 µM
O=C(O)c1ccc2c(c1)C(=O)N([C@H](Cc1c3ccccc3cc3ccccc13)C(=O)O)C2=O 12 µM
O=C(O)c1ccc2c(c1)C(=O)N([C@H](Cc1cccc3ccccc13)C(=O)O)C2=O 5 µM
CC(C)(C)c1ccc(C[C@H](C(=O)O)N2C(=O)c3ccc(C(=O)O)cc3C2=O)cc1 11 µM
O=C(O)c1ccc2c(c1)C(=O)N([C@H](Cc1ccc3ccccc3c1)C(=O)O)C2=O 14 µM
O=C(O)c1ccc2c(c1)C(=O)N([C@H](Cc1c[nH]c3ccccc13)C(=O)O)C2=O 17 µM
Cc1ccc(C[C@H](C(=O)O)N2C(=O)c3ccc(C(=O)O)cc3C2=O)c(C)c1 17 µM
